# Assay results reported in PubChem BioAssay (EPA / NIEHS).
# Several values for one entry are separate records, joined by “and”; a condition that tells them apart may be missing. Equal values may be shown once. A structure can be active in one record and inactive in another. Activity calls are given as the source filed them. Rule for the calls: active = hit-call score of the fitted dose curve at least 0.9, where 1 is the maximum; inactive = score below 0.9.
# Read-out: E-selectin (Homo sapiens) (UniProt P16581)
# Assay: BSK_SAg_Eselectin: BioMAP Diversity Plus: SAg Assay for Eselectin Biomarker Activity (AID 2283091)
# Details: primary human HUVEC with PBMC; actives raise or lower the signal
# Experimental: BSK_SAg is a cell-based, multiplexed-readout assay that uses umbilical vein endothelium and peripheral blood mononuclear cells, a human vascular primary cell co-culture, with measurements taken at 24 hours after chemical dosing in a 96-well plate.BSK_SAg_Eselectin is an assay component measured in the BSK_SAg assay. It measures E-selectin antibody related to regulation of gene expression using ELISA technology.Data from the assay component BSK_SAg_Eselectin was analyzed into 1 assay endpoint. This assay endpoint, BSK_SAg_Eselectin, was analyzed with bidirectional fitting relative to DMSO as the negative control and baseline of activity. Using a type of binding reporter, gain or loss-of-signal activity can be used to understand changes in the signaling as they relate to the gene SELE. Furthermore, this assay endpoint can be referred to as a primary readout, because this assay has produced multiple assay endpoints where this one serves a signaling function. To generalize the intended target to other relatable targets, this assay endpoint is annotated to the cell adhesion molecules intended target family, where the subfamily is selectins.
# The levels of cell surface (or secreted, indicated by the prefix "s") biomarker endpoints were measured by ELISA. Overt cytotoxicity to cells in confluent adherent cultures (all systems other than the BT system) was assessed by measuring total protein levels using sulforhodamine B (SRB) staining in parallel cultures at the time of biomarker measurements, indicated as SRB endpoints. For proliferation assays for adherent cell types, individual cell types are cultured at sub-confluence and relative cell numbers quantified by SRB staining at time points optimized for each system (48 h: 3C and CASM3C systems; 72 h: BT and HDF3CGF systems; 96 h: SAg system). SRB was performed by staining cells with 0.1% SRB after fixation with 10% TCA and reading wells at 560 nm.Viability and proliferation of PBMC (T cells) was quantified by Alamar Blue reduction for the SAg and BT systems. For PBMC viability (referred to as PBMC Cytotoxicity within the assay endpoint names), cells were plated (75,000/well in a 96-well plate) and then chemical samples added for 1 h before addition of activators, SEB and TSST-1 (20 ng/mL final concentration each). Cells were incubated for 90 h. Then, Alamar Blue (20 uL/well) (Invitrogen, Cat DAL1100) was added for 6 h, and the plates were read with a fluorescence microplate reader at 546/580 nm (excitation/emission). For PBMC proliferation, cells were plated and activated as above but incubated for only 16 h prior to addition of Alamar Blue. Plates were read after 6 h.
# E-selectin (Homo sapiens), sequence (P16581 whole entry, looked up): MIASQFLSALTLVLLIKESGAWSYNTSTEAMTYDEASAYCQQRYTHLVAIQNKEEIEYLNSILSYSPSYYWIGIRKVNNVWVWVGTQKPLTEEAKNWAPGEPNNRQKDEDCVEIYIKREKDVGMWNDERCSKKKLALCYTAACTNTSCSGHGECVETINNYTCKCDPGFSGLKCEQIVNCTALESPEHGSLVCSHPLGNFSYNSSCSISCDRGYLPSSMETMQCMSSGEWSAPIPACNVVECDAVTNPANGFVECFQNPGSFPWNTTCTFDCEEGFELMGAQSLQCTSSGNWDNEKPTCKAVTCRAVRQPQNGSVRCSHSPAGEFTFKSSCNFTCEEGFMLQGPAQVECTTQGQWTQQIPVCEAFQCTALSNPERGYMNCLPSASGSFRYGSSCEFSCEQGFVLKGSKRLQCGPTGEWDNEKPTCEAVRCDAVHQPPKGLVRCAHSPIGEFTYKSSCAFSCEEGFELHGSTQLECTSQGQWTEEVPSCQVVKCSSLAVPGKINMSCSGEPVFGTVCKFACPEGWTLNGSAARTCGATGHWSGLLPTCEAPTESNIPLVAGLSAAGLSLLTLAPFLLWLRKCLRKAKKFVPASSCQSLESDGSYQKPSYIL
SMILES,outcome,AC50
O=C(O)C(F)(F)C(F)(F)C(F)(F)C(F)(F)C(F)(F)C(F)(F)C(F)(F)C(F)(F)C(F)(F)C(F)(F)C(F)(F)C(F)(F)C(F)(F)F,inactive,–
C=CC(F)(F)C(F)(F)C(F)(F)C(F)(F)C(F)(F)C(F)(F)C(F)(F)C(F)(F)C=C,inactive,–
FC(F)(F)C(F)(F)C(F)(F)C(F)(F)C(F)(F)C(F)(F)CCS,inactive,–
FC(F)(F)C(F)(F)C(F)(F)C(F)(F)C(F)(F)C(F)(F)C(F)(F)Br,inactive,–
OCC(F)(F)C(F)(F)C(F)(F)C(F)F,inactive,–
COC(=O)CCC(F)(F)C(F)(F)C(F)(F)C(F)(F)F,inactive,–
FC(F)(I)C(F)(F)C(F)(F)C(F)(F)I,inactive,44.1 µM (active)
CCCCCCOC(=O)c1ccccc1O,–,38.3 µM (active) and 39.5 µM (active)
O=S(=O)(OCCOC(F)(F)F)C(F)(F)F,inactive,–
O=P(O)(O)OCCC(F)(F)C(F)(F)C(F)(F)C(F)(F)C(F)(F)C(F)(F)F,inactive,–
C=CC(=O)OCC(F)(F)C(F)(F)C(F)(F)C(F)(F)COC(=O)C=C,–,15.5 µM (active) and 15.3 µM (active)
OCC(F)(F)C(F)(F)C(F)(F)C(F)(F)C(F)(F)C(F)(F)F,inactive,–
CCCCCCCOC(=O)c1ccccc1C(=O)OCCCCCCC,inactive,–
O=C(Cl)C(F)(F)C(F)(F)C(F)(F)C(F)(F)C(F)(F)C(F)(F)C(F)(F)C(F)(F)F,inactive,–
CCO[Si](CCC(F)(F)C(F)(F)C(F)(F)C(F)(F)C(F)(F)C(F)(F)F)(OCC)OCC,inactive,–
O=C(O)C(F)(F)C(F)(F)C(F)(F)C(F)(F)C(F)(F)C(F)(F)C(F)(F)C(F)(F)C(F)(F)C(F)F,inactive,54.2 µM (active)
Nc1ccc([N+](=O)[O-])cc1O,inactive,–
FC(F)(F)C(F)(F)C(F)(F)C(F)(F)C(F)(F)CCI,inactive,–
O=C(O)C(F)(F)C(F)(F)C(F)(F)F,inactive,–

SMILES,outcome,AC50
O[Si](c1ccccc1)(c1ccccc1)c1ccccc1,–,31 µM (active)
FC(F)(F)C(F)(F)C(F)(F)CI,inactive,–
FC(F)(F)C(F)(F)C(F)(F)N(C(F)(F)C(F)(F)C(F)(F)F)C(F)(F)C(F)(F)C(F)(F)F,inactive,–
C#C[C@]1(O)CC[C@H]2[C@@H]3CCc4cc(OC)ccc4[C@H]3CC[C@@]21C,inactive,–
C=C(C)C(=O)OCCC(F)(F)C(F)(F)C(F)(F)C(F)(F)C(F)(C(F)(F)F)C(F)(F)F,inactive,–
Oc1ccc(Nc2ccccc2)cc1,–,25.1 µM (active)
FC1CC(F)(F)C(F)(F)C1(F)F (stereo unspecified),inactive,–
O=S(=O)(OCC(F)F)C(F)(F)F,inactive,–
CCc1c(Br)c(Br)c(Br)c(Br)c1Br,inactive,–
O=C(O)C(F)(F)C(F)(F)C(F)(F)C(F)(F)C(F)(F)C(F)(F)C(F)(F)C(F)(F)C(F)(F)C(F)(F)C(F)(F)C(F)(F)F,inactive,–
FC(F)(Br)C(F)(F)C(F)(F)C(F)(F)C(F)(F)C(F)(F)Br,inactive,–
FC(F)(F)C(F)(F)C(F)(F)C(F)(F)C(F)(F)C(F)(F)C(F)(F)C(F)(F)F,inactive,–
OCC(F)(F)C(F)(F)C(F)(F)F,inactive,–
O=C(O)C(F)(F)C(F)(F)C(F)(F)C(F)(F)C(F)(F)C(F)(F)C(F)(F)C(F)(F)Cl,inactive,–
OCCCC(F)(F)C(F)(F)C(F)(F)C(F)(F)C(F)(F)C(F)(F)C(F)(F)F,–,44.2 µM (active) and 38.8 µM (active)
FC(F)(F)C(F)(F)C(F)(F)C(F)(F)C(F)(F)C(F)(F)C(F)(F)C(F)(F)CCS,inactive,–
C=CC(=O)OCC(F)(F)C(F)(F)C(F)(F)C(F)(F)C(F)(F)C(F)(F)C(F)(F)F,inactive,–
O=C(O)C(F)(OC(F)(F)C(F)(OC(F)(F)C(F)(F)C(F)(F)F)C(F)(F)F)C(F)(F)F (stereo unspecified),inactive,–
CC(C)(C)C(=O)CC(=O)C(F)(F)C(F)(F)C(F)(F)F,inactive,41.1 µM (active)
